In the library only some 3.9% were active in any assay of this set; here they are far more common.
USP2a block: blocks human ubiquitin-specific protease USP2a | Potency, µM (top dose mostly 38.3 µM), inactives show at the top dose activity change, negative = inhibition, usual class: inhibitors | 330,000 tested, 0.01% active | USP2 core, Ub-CHOP2 coupled fluorogenic reporter, 485/531 | O75604 | AID 463254;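 further: potency means the concentration at half of the fitted maximal effect; plate controls were DMSO wells for no effect and full inhibition by NEM control for full effect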
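Deubiquitinase activity read as fluorescence (485/531 nm) after Ub-CHOP2 cleavage activates the enterokinase reporter on its substrate; USP2 core 10nM, Ub-CHOP2 and substrate 25nM each, 30min compound preincubation then 60min RT; data normalized to NEM, curves fitted.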
D1 PAM: enhances dopamine response at the human D1 receptor. P21728. HEK293 TREx D1 cells, calcium flux, dopamine EC20 potentiation. potentiation, % at 10 µM. 360,000 tested, 0.036% active. AID 504651; in the data active means potentiation above about 30%; further: 0% is about no effect
Target sequence (P21728 whole entry, looked up): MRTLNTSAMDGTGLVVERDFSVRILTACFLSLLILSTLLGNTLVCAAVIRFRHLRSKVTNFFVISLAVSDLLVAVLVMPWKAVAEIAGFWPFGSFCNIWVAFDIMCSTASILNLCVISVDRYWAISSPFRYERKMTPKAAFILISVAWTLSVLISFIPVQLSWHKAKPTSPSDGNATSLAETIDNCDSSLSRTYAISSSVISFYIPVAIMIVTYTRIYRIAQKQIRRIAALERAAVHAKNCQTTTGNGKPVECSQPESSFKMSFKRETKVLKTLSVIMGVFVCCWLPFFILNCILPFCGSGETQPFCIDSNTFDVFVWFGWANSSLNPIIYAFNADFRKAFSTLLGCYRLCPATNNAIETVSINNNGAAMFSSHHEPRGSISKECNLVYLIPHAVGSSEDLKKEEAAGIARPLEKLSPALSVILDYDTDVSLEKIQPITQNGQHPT
D1 agonist: activates the human D1 dopamine receptor | P21728 | HEK293 T-REx D1 cells, calcium flux, agonist mode | activation, % at 2 µM | 360,000 tested, 1% active | AID 504660; in the data active means activation above about 30%; further: 0% is about no effect
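Inducible HEK293 T-REx D1 cells, force-coupled to calcium signalling, were plated at 4000 cells/well with tetracycline and held overnight at 30 C. After no-wash calcium dye loading, compound-evoked calcium rise over 180 s flagged agonists.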
Eya2 phos inh: blocks the phosphatase activity of human Eya2; O00167; recombinant Eya2, OMFP fluorescence dephosphorylation (OMFP is methylfluorescein phosphate); Potency, µM (doses to about 76.9 µM), inactives show at the highest dose activity, negative = inhibition, hits mostly inhibitors; 330,000 tested, 0.006% active; AID 488837; further: potency means the concentration at half of the fitted maximal effect; on the % scale 0 is the no-effect control and ±100 the full control effect
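Eya2 (0.2 uM) preincubated 10 min at ambient with compound, then OMFP substrate added at 50 uM; 10 min reaction in 50 mM HEPES pH 7.5, 50 mM NaCl, 5 uM MgCl2, 0.05% BSA, 1 mM DTT. Fluorescence read at Ex 485/Em 525 nm.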
GALK inhibitor: galactokinase (human) inhibition; P51570; Purified GALK, Kinase-Glo residual ATP luminescence; Potency, µM (series often up to 57.5 µM), without a hit: at the top dose activity change, negative = inhibition, most hits filed as inhibitors; 270,000 tested, 0.007% active; AID 1868; further: potency means the concentration at half of the fitted maximal effect; on the % scale 0 is the no-effect control and ±100 the full control effect
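The enzyme phosphorylates galactose (100 uM) using ATP (35 uM); inhibition is detected as higher residual ATP, quantified by bioluminescence after 1 h reaction at room temperature, pH 8.0.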
D1 antag: blocks dopamine activation of the human D1 receptor; P21728; HEK293 TREx D1 cells, calcium flux, dopamine EC80; hits give low values; activity change, negative = inhibition, % at 10 µM; 360,000 tested, 3.2% active; AID 504652; in the data active means activity change below about -30%; further: on the % scale 0 is the no-effect control and ±100 the full control effect
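Kinetic fluorescence of a calcium dye serves as the read-out. D1-expressing Hek293 Trex cells, induced overnight at 30 C, are exposed to compound for 180 s before an EC80 dopamine addition, then read 180 s further.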
Starred values were filed as active, the others as inactive; / = not tested or not shown; ! = repeats disagree. Unless noted, the call rests on the fitted dose curve; in most records, active means well fitted inhibition curve with a large enough effect; inconclusive means small, poorly fitted or top-dose-only effect, or effect the other way; inactive means flat fitted curve, though single readings scatter.

SMILES	USP2a block	D1 PAM	D1 agonist	Eya2 phos inh	GALK inhibitor	D1 antag
CCOC(=O)c1nnn(CC(=O)Nc2cc(C)cc(C)c2)c1C(=O)OCC	/	-0.5	12.0	/	/	-19.1
COc1ccccc1CNS(=O)(=O)c1ccc(-n2cnnn2)c(C)c1	1.4%	-8.3	6.8	-10.2%	-3.8%	-30.7*
CC(C)c1ccc(NC(=O)Nc2cc3sccc3n2C)cc1	-1.1%	-1.5	-3.3	0.9%	0.2%	-36.8*
CCOc1ccc(C(c2c(O)cc(C)n(Cc3ccco3)c2=O)N2CCN(C)CC2)cc1 (stereo not drawn)	/	-2.2	0.5	/	/	4.1
CN(C)/C=C1/C(=O)N(c2ccc([N+](=O)[O-])cc2)N=C1c1ccccc1	2.8%	-2.6	12.3	2.4%	0.7%	-8.0
COc1ccc(-n2ncc3c(=O)n(CC(C)=O)cnc32)cc1	-2.2%	-3.7	2.4	-1.2%	4.1%	-33.7*
COC(=O)C1(C)NC(c2ccc(O)cc2)C2C(=O)N(c3ccc(C)cc3)C(=O)C21 (stereo not drawn)	2.2%	-5.9	3.3	8.1%	-1.0%	-42.2*
CC(NC(=O)Cn1ncc2c3ccccc3n(Cc3ccc(F)cc3)c2c1=O)c1ccccc1 (stereo not drawn)	/	-2.6	5.8	/	/	1.1
COc1ccc(-n2c(O)c(C=Nc3ccccc3)c3ccccc3c2=O)cc1	1.7%	-5.6	3.2	-3.4%	-1.0%	11.6
O=C(NCc1ccccc1C(F)(F)F)C1CC(c2cccc(F)c2)=NO1 (stereo not drawn)	3.0%	-9.2	1.2	-0.9%	-2.1%	-90.5*
CC(C)C1COC(c2cccn2Cc2ccccc2Cl)=N1 (stereo not drawn)	3.2%	2.0	0.4	-2.3%	-1.2%	-37.7*
Cc1ccc(C)c(NC(=O)CN2C(=O)COc3ccc(S(=O)(=O)N4CCCC4)cc32)c1	2.4%	-5.7	1.5	-3.7%	-2.2%	6.7
CCOc1ccccc1-c1nc(SCC(=O)c2ccc(OC)c(Br)c2)n[nH]1	/	-2.8	1.9	/	/	2.3
Cn1cc(-c2ccccc2C(N)=O)c(=O)c2cc(Cl)ccc21	3.0%	-0.5	2.5	15.6%	-0.5%	-4.5
COC(=O)c1sc(N2C(=O)c3oc4cc(C)c(C)cc4c(=O)c3C2c2ccccc2F)nc1C (stereo not drawn)	/	-6.0	-1.1	/	/	-2.5
COc1ccc(/C=C(/NC(=O)c2ccccc2)C(=O)N2CCCCC2)cc1OC	0.3%	4.3	72.1*	1.4%	-10.5%	-0.4
CC(=O)c1c(CC(=O)O)[nH]n(-c2nc3ccccc3s2)c1=O	1.3%	1.1	15.3	14.1%	-3.7%	-0.6
O=C1/C(=C\c2ccc(O)cc2)SC(=S)N1/N=C/c1ccc(O)cc1	18.4%	4.3	110.8*	-17.1%	3.7%	-23.3
CCCCN(C)S(=O)(=O)c1ccc(C(=O)Nc2ccc(-c3nc4ccc(C)cc4s3)cc2)cc1	/	-3.7	0.1	/	/	21.5
COc1ccc(-n2c(=O)c3c4c(sc3n(Cc3ccc(F)cc3)c2=O)CN(C(C)=O)CC4)c(OC)c1	/	-1.4	-0.6	/	/	6.5
CCOc1cccc(C(=O)Nc2ccc(NC(=O)c3cc4ccccc4o3)c(OC)c2)c1	-0.3%	-2.6	6.8	-7.7%	0.7%	-38.8*
CCC(=O)N1CCCc2cc(S(=O)(=O)N3CCC(C(=O)NCc4ccc(F)cc4)CC3)ccc21	/	-2.4	0.3	/	/	0.6
CC(C)CC(=O)Nc1ccc(F)c(Cl)c1	3.8%	-6.9	1.5	13.8%	9.7%	4.4
COc1cccc(CNC(=O)CCCCCn2c(=O)[nH]c3cc(OC)c(OC)cc3c2=O)c1	/	0.0	2.1	/	/	-11.6
COc1ccc(OC)c(NC(=O)Cn2cnc3onc(-c4ccc(Cl)cc4)c3c2=O)c1	/	1.4	0.1	/	/	-4.5
SMILES	USP2a block	D1 PAM	D1 agonist	Eya2 phos inh	GALK inhibitor	D1 antag
Cc1ccc(-c2nc3ccccc3nc2-c2ccccc2)cc1	-2.3%	1.0	3.9	-14.6%	5.1%	-5.8
CCC(C(=O)Nc1ccc(C)cc1)c1ccccc1 (stereo not drawn)	-1.7%	-0.4	11.8	0.1%	7.6%	11.5
O=c1c2cnn(-c3ccccc3)c2ncn1Cc1cccnc1	0.2%	-2.8	1.7	-4.0%	-1.1%	0.9
COC(=O)c1ccc(NC(=O)CC2C(=O)N(c3cccc(F)c3)C(=O)N2CC(C)C)cc1 (stereo not drawn)	/	0.1	9.9	/	/	-33.0*
COc1cc(OC)c(NC(=O)c2c(C)nn(-c3ccc(C)cc3)c2-n2cccc2)cc1Cl	/	-1.3	0.8	/	/	20.9
O=C(C1CCN(S(=O)(=O)c2cccc3cccnc23)CC1)N1CCN(c2ccccc2)CC1	0.1%	-5.7	-1.0	3.6%	-0.1%	-22.6
Cc1ccccc1N(C(=O)Cn1nnc(-c2ccc(F)cc2)n1)C(C(=O)NC(C)(C)C)c1ccncc1 (stereo not drawn)	0.8%	-3.6	14.0	-1.7%	1.6%	-34.6*
c1ccc(CNc2c3c(nc4ncnn24)CCC3)cc1	0.0%	-3.5	5.9	-5.5%	1.8%	-52.6*
COc1ccccc1NC(=O)c1oc2ccccc2c1NC(=O)c1ccc(S(=O)(=O)N(C)C)cc1	/	-1.6	4.9	/	/	-13.9
CCOC(=O)CC(=O)Nc1nc2ccccc2s1	-0.4%	-5.5	2.0	-0.6%	0.6%	-7.7
Cc1[nH]c2ccccc2c1C(=O)C(=O)N1CC(C)OC(C)C1 (stereo not drawn)	0.0%	1.1	1.2	-5.7%	4.6%	1.1
Cc1nc2c(c(C)nn2-c2ccccc2)c(C)c1CCC(=O)Nc1ccc(CN2CCCC2)cc1	-1.2%	-17.4	22.2	2.9%	/	-39.2*
CC(C)Cc1nnc(NS(=O)(=O)c2ccc([N+](=O)[O-])cc2)s1	3.7%	-25.8	-0.1	5.4%	-0.5%	-0.3
Cc1cccc(C)c1OCc1nc2c3cnn(-c4cccc(F)c4)c3ncn2n1	/	0.5	1.9	/	/	-8.3
Cc1nn(C(=O)COc2ccccc2)c(C)c1Sc1ccccc1	/	-2.2	109.6*	/	/	-65.2*
CS(=O)(=O)Nc1ccc(C2=NN(C(=O)c3ccccc3)C(c3cccs3)C2)cc1 (stereo not drawn)	1.4%	-9.4	-1.3	-3.6%	-1.1%	-34.3*
Cc1cccc(N2C(=O)N(Cc3cc(=O)n4ccccc4n3)c3ccccc3S2(=O)=O)c1	/	3.4	0.3	/	/	-68.6*
CCCCC(=O)Nc1ccc(C(=O)NCCN2CCOCC2)cc1	6.0%	-4.0	-0.5	-1.1%	2.4%	-57.7*
Cc1cccc(CNC(=O)Cn2nc(C)n3c(cc4cc(F)ccc43)c2=O)c1	/	-4.1	0.4	/	/	-4.6
CC(=O)c1cn(-c2ccc(Cl)cc2)c(=O)[nH]c1=O	-4.2%	-1.4	-0.4	-7.4%	6.2%	-32.5*
CCCCc1ccc(NC(=O)c2cc3c(=O)n4ccccc4nc3n2C)cc1	/	0.9	1.5	/	/	-5.6

High-throughput results (PubChem BioAssay)
